Target: Fibroblast growth factor receptor 2 (Homo sapiens) (UniProt P21802);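 further: reported figure is a mean percent inhibition of FGFR2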
Conditions: at 1 µM

Chain of Fibroblast growth factor receptor 2 (Homo sapiens) (P21802 22-821 limits assumed): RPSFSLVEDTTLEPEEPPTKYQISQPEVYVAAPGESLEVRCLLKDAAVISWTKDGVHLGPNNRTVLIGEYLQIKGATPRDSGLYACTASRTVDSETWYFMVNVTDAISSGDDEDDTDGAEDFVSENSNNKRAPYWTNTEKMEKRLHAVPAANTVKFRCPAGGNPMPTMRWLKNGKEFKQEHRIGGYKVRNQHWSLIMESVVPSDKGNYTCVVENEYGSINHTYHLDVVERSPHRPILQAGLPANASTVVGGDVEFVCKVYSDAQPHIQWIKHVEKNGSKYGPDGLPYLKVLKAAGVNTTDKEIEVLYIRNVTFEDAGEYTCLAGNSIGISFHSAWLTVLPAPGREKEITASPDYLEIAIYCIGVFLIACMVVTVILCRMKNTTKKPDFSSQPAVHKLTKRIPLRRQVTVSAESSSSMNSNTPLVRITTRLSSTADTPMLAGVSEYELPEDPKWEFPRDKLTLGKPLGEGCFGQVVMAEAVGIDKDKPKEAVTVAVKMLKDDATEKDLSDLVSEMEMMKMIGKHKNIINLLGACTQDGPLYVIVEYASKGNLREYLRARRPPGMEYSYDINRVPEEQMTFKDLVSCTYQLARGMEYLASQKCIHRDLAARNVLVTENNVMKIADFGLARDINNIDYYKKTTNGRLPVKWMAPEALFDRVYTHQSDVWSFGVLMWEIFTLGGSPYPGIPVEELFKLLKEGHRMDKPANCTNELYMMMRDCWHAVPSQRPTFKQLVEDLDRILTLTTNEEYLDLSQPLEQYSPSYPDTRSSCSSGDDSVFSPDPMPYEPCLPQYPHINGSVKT

Going from `Fc1cccc(COc2ccc(Nc3ncnc4sc(-c5cccs5)cc34)cc2Cl)c1` to `Fc1cccc(COc2ccc(Nc3ncnc4cc(-c5ccc[nH]5)sc34)cc2Cl)c1`, the inhibition falls from 3.32% to 0.05%.

Going from `CC1=C(C(=O)Nc2ccc3[nH]ncc3c2)C(c2ccc(F)cc2)NC(=O)N1` (stereo not drawn) to `CC1=C(C(=O)Nc2ccc3[nH]ncc3c2)C(c2ccc(Cl)c(Cl)c2)CC(=O)N1` (stereo not drawn), the inhibition rises from 18.4% to 20.4%.

Compared with `CCn1c(-c2nonc2N)nc2c(N3CCCC3)nccc21`, `CCn1c(-c2nonc2N)nc2c(C#CC(C)(C)O)nc(CN3CCCC3)cc21` is higher in inhibition: -1.03% for the first, 0.42% for the second.

Going from `NS(=O)(=O)c1ccc(N/N=C2\C(=O)Nc3ccc(C(=O)NCCc4c[nH]cn4)cc32)cc1` to `CC(C)=Cc1cccc2c1/C(=N/Nc1ccc(S(N)(=O)=O)cc1)C(=O)N2`, the inhibition rises from 11.5% to 36.8%.

Compared with `COc1cc2ncn(-c3cc(O[C@H](C)c4ccccc4Cl)c(C(N)=O)s3)c2cc1OC`, `COc1cc2ncn(-c3cc(O[C@@H](C)c4ccccc4Cl)c(C(N)=O)s3)c2cc1OC` is lower in inhibition: 44.9% for the first, 21.9% for the second.

First: CN1CCC(C(=O)Nc2n[nH]c3nnc(-c4ccccc4)cc23)CC1
Second: O=C(Nc1n[nH]c2nc(-c3ccco3)c(Br)cc12)C1CC1
The inhibition of the first is lower: 5.58% for the first, 7.9% for the second.

Compared with `Cn1cc(C=C2C(=O)Nc3cccnc32)c2ccccc21`, `O=C1NC(=O)C(c2ccccc2Cl)=C1Nc1cccc(O)c1` is lower in inhibition: 42.2% for the first, -3.75% for the second.

Going from `COc1ccc(-c2nn3ncccc3c2-c2ccnc(Nc3ccc(Cl)c(C(F)(F)F)c3)n2)cc1` to `CS(=O)(=O)CCNCc1ccc(-c2ccc3ncnc(Nc4ccc(OCc5cccc(F)c5)c(C(F)(F)F)c4)c3c2)o1`, the inhibition rises from 2.97% to 4.51%.

First: NC(=O)c1cccc(Nc2nccc(Nc3cccc4[nH]ncc34)n2)c1
Second: Cc1nn(C)c2cc(N(C)c3ccnc(Nc4cccc(S(N)(=O)=O)c4)n3)ccc12
The inhibition of the first is lower: 13.1% for the first, 20.7% for the second.

First: COc1ccc(-c2ccncc2)cc1C(N)=O
Second: COc1ccc(-c2coc3ncnc(N)c23)cc1
The inhibition of the first is lower: 8.69% for the first, 10.1% for the second.

Going from `CS(=O)(=O)CCN(CC#N)Cc1ccc(-c2ccc3ncnc(Nc4ccc(OCc5cccc(F)c5)c(Cl)c4)c3c2)o1` to `COc1cccc(-n2ncc3c(N/N=C/c4cccc(F)c4)ncnc32)c1`, the inhibition rises from -2.13% to -0.48%.

Going from `CNC(=O)c1cncc(/C=C/c2c(Cl)cccc2Cl)c1` to `O=C1NC(=O)C(c2cccc(Cl)c2)=C1Nc1ccc(O)c(Cl)c1`, the inhibition rises from 7.15% to 32.5%.

Going from `COc1ccccc1Nc1ncc(-c2ccccc2)o1` to `COc1cc(C=NNc2ncnc3c2cnn3-c2ccccc2)ccc1O`, the inhibition falls from 13.7% to 9.48%.

Going from `CCn1c(-c2nonc2N)nc2cncc(C(=O)N3CC[C@H](N)C3)c21` to `Cc1ccc(NC(=O)c2ccnc(N3CCCC3)c2)cc1-c1ccc(C(=O)NCC2CC2)cc1`, the inhibition rises from 4.96% to 7.09%.

Compared with `COc1cc2ncn(-c3cc(OCc4ccccc4Cl)c(C(N)=O)s3)c2cc1OC`, `COc1cc2ncn(-c3cc(OCc4ccccc4C(F)(F)F)c(C(N)=O)s3)c2cc1OC` is higher in inhibition: 13.2% for the first, 20.9% for the second.

Compared with `Nc1ncnc2occ(-c3ccc(NC(=O)Nc4cccc(C(F)(F)F)c4)cc3)c12`, `Cc1nnc(-c2ccc(C)c(-c3ccc(C(=O)Nc4cccc(C#N)c4)cc3)c2)o1` is lower in inhibition: 52.5% for the first, 4.97% for the second.

Going from `NC(=O)c1ccc(-c2nc(-c3ccccn3)c(-c3ccc4c(c3)OCO4)[nH]2)cc1` to `N#Cc1c(NC(=O)c2cccc3ccccc23)sc2c1CCCC2`, the inhibition rises from 1.31% to 4.84%.

Target: Fibroblast growth factor receptor 3 (Homo sapiens) (UniProt P22607);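 further: each value is a mean percent inhibition of FGFR3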
Conditions: at 0.1 µM

Chain of Fibroblast growth factor receptor 3 (Homo sapiens) (P22607 23-806 limits assumed): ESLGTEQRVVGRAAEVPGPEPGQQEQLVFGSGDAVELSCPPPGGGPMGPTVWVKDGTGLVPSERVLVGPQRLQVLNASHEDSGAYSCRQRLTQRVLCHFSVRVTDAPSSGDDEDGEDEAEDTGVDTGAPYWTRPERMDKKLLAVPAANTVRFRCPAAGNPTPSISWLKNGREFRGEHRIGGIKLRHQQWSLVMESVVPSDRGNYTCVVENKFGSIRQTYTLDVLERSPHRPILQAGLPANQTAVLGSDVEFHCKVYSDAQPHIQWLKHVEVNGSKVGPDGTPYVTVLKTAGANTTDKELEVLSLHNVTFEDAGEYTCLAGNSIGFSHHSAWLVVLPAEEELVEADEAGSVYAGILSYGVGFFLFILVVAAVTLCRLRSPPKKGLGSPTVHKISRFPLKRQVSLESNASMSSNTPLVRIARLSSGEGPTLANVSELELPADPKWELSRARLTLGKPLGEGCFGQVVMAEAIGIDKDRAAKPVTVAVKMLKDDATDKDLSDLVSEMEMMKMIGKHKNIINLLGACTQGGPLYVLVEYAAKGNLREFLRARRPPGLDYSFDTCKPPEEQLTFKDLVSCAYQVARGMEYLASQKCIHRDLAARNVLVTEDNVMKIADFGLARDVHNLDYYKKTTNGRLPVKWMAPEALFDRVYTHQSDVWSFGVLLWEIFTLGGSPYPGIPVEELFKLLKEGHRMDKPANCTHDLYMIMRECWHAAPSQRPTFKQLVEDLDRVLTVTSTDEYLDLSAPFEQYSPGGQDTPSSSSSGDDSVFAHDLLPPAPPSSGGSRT

First: Fc1cccc(COc2ccc(Nc3ncnc4sc(-c5cccs5)cc34)cc2Cl)c1
Second: Fc1cccc(COc2ccc(Nc3ncnc4cc(-c5ccc[nH]5)sc34)cc2Cl)c1
The inhibition of the first is higher: 0.4% for the first, -1% for the second.

Going from `CC1=C(C(=O)Nc2ccc3[nH]ncc3c2)C(c2ccc(F)cc2)NC(=O)N1` (stereo not drawn) to `CC1=C(C(=O)Nc2ccc3[nH]ncc3c2)C(c2ccc(Cl)c(Cl)c2)CC(=O)N1` (stereo not drawn), the inhibition falls from 4.3% to 2.17%.

Compared with `CCn1c(-c2nonc2N)nc2c(N3CCCC3)nccc21`, `CCn1c(-c2nonc2N)nc2c(C#CC(C)(C)O)nc(CN3CCCC3)cc21` is lower in inhibition: 0.34% for the first, -2.14% for the second.

First: NS(=O)(=O)c1ccc(N/N=C2\C(=O)Nc3ccc(C(=O)NCCc4c[nH]cn4)cc32)cc1
Second: CC(C)=Cc1cccc2c1/C(=N/Nc1ccc(S(N)(=O)=O)cc1)C(=O)N2
The inhibition of the first is higher: 6.41% for the first, 3.36% for the second.

Going from `COc1cc2ncn(-c3cc(O[C@H](C)c4ccccc4Cl)c(C(N)=O)s3)c2cc1OC` to `COc1cc2ncn(-c3cc(O[C@@H](C)c4ccccc4Cl)c(C(N)=O)s3)c2cc1OC`, the inhibition falls from 9.47% to 6.87%.

Compared with `CN1CCC(C(=O)Nc2n[nH]c3nnc(-c4ccccc4)cc23)CC1`, `O=C(Nc1n[nH]c2nc(-c3ccco3)c(Br)cc12)C1CC1` is higher in inhibition: 5.57% for the first, 6.29% for the second.

First: Cn1cc(C=C2C(=O)Nc3cccnc32)c2ccccc21
Second: O=C1NC(=O)C(c2ccccc2Cl)=C1Nc1cccc(O)c1
The inhibition of the first is higher: 11.2% for the first, 2.9% for the second.

Compared with `COc1ccc(-c2nn3ncccc3c2-c2ccnc(Nc3ccc(Cl)c(C(F)(F)F)c3)n2)cc1`, `CS(=O)(=O)CCNCc1ccc(-c2ccc3ncnc(Nc4ccc(OCc5cccc(F)c5)c(C(F)(F)F)c4)c3c2)o1` is higher in inhibition: 2.57% for the first, 4.79% for the second.

Going from `NC(=O)c1cccc(Nc2nccc(Nc3cccc4[nH]ncc34)n2)c1` to `Cc1nn(C)c2cc(N(C)c3ccnc(Nc4cccc(S(N)(=O)=O)c4)n3)ccc12`, the inhibition rises from -3.38% to 3.96%.

Compared with `COc1ccc(-c2ccncc2)cc1C(N)=O`, `COc1ccc(-c2coc3ncnc(N)c23)cc1` is lower in inhibition: 7.66% for the first, 6.98% for the second.

First: CS(=O)(=O)CCN(CC#N)Cc1ccc(-c2ccc3ncnc(Nc4ccc(OCc5cccc(F)c5)c(Cl)c4)c3c2)o1
Second: COc1cccc(-n2ncc3c(N/N=C/c4cccc(F)c4)ncnc32)c1
The inhibition of the first is lower: -1.19% for the first, 0.54% for the second.

Going from `CNC(=O)c1cncc(/C=C/c2c(Cl)cccc2Cl)c1` to `O=C1NC(=O)C(c2cccc(Cl)c2)=C1Nc1ccc(O)c(Cl)c1`, the inhibition falls from 5.62% to 4.37%.

Compared with `COc1ccccc1Nc1ncc(-c2ccccc2)o1`, `COc1cc(C=NNc2ncnc3c2cnn3-c2ccccc2)ccc1O` is lower in inhibition: 6.19% for the first, 2.91% for the second.

Going from `CCn1c(-c2nonc2N)nc2cncc(C(=O)N3CC[C@H](N)C3)c21` to `Cc1ccc(NC(=O)c2ccnc(N3CCCC3)c2)cc1-c1ccc(C(=O)NCC2CC2)cc1`, the inhibition rises from 3.72% to 6.97%.

Going from `COc1cc2ncn(-c3cc(OCc4ccccc4Cl)c(C(N)=O)s3)c2cc1OC` to `COc1cc2ncn(-c3cc(OCc4ccccc4C(F)(F)F)c(C(N)=O)s3)c2cc1OC`, the inhibition rises from 4.37% to 6.21%.

Compared with `Nc1ncnc2occ(-c3ccc(NC(=O)Nc4cccc(C(F)(F)F)c4)cc3)c12`, `Cc1nnc(-c2ccc(C)c(-c3ccc(C(=O)Nc4cccc(C#N)c4)cc3)c2)o1` is lower in inhibition: 7.97% for the first, 2.6% for the second.

First: NC(=O)c1ccc(-c2nc(-c3ccccn3)c(-c3ccc4c(c3)OCO4)[nH]2)cc1
Second: N#Cc1c(NC(=O)c2cccc3ccccc23)sc2c1CCCC2
The inhibition of the first is lower: 2.79% for the first, 5.84% for the second.
